{"source": "paper PMC4336329", "about": "(PLoS ONE, 2015)", "note": "Among all 310,000 compounds or so, about 14,000 (4.5%) showed an effect of 50% or more. Effects have a minus sign here. What follows is part of a selection rich in strong results, with near analogues and random picks from the rest.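 Note: peak tail current of the secondary pulse compared with the same well before compound.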", "data": [{"target": "human ether-à-go-go-related gene (hERG) potassium channel (human, UniProt Q12809)", "sequence (Q12809 whole entry, looked up)": "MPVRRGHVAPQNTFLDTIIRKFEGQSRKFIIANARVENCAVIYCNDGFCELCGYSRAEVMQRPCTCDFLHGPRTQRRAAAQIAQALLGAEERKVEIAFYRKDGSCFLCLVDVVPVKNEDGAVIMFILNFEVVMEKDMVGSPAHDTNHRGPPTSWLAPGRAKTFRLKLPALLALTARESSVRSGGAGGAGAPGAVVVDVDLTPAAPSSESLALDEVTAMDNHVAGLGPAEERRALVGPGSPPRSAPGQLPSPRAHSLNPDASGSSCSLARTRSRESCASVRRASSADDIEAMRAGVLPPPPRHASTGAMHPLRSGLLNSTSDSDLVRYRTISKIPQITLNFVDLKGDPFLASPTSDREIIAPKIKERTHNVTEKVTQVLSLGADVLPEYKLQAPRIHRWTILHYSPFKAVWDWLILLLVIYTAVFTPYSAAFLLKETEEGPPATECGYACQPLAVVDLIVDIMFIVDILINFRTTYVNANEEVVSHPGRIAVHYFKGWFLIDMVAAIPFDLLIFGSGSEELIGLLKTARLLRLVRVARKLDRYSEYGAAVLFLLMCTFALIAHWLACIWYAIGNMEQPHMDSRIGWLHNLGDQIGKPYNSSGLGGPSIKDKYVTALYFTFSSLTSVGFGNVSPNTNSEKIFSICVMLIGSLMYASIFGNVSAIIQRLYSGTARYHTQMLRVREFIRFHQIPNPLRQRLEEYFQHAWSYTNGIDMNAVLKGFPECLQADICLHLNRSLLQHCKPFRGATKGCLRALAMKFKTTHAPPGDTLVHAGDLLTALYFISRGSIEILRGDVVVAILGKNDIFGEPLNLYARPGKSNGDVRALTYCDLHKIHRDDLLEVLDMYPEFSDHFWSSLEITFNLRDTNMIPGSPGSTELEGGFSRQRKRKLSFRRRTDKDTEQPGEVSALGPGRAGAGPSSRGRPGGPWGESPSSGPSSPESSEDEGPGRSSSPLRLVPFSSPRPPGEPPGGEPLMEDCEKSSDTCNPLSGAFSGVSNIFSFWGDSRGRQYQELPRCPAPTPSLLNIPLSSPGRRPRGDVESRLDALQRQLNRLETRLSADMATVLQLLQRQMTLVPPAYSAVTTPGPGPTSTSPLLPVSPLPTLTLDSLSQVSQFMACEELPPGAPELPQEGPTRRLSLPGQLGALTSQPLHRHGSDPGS", "assay": "primary screen, population patch clamp on CHO cells stably expressing hERG; higher = less effect of the substance", "units": {"hERG current change (%, negative = inhibition) at 10uM": "%"}, "values": [{"smiles": "CCCS(=O)(=O)c1c(S(=O)(=O)CCC)c2cc(CC)ccn2c1C(=O)OC", "hERG current change (%, negative = inhibition) at 10uM": -29.2}, {"smiles": "CC(=O)NC1CC2CCCC(C1)N2C(=O)Nc1ccc(Cl)c(C(F)(F)F)c1", "note": "(stereo not shown)", "hERG current change (%, negative = inhibition) at 10uM": -3.34}, {"smiles": "CCN1CCC(NC(=O)Nc2cccc(C(F)(F)F)c2)CC1", "hERG current change (%, negative = inhibition) at 10uM": -51.1}, {"smiles": "O=C(c1ccccc1)N1CCN(c2ccc(N3CCOCC3)nn2)CC1", "hERG current change (%, negative = inhibition) at 10uM": -1.73}, {"smiles": "CCOC(=O)C1CCN(CCC(=O)Nc2cccc(Cl)c2C)CC1", "hERG current change (%, negative = inhibition) at 10uM": -5.48}, {"smiles": "O=C1N(Cc2cccnc2)C[C@@H]2C[C@@H](c3ccc4nonc4c3)N3CCC[C@@]123", "hERG current change (%, negative = inhibition) at 10uM": -59.1}, {"smiles": "COc1ccc(C(C)=O)cc1COC(=O)c1ccc(N)c([N+](=O)[O-])c1", "hERG current change (%, negative = inhibition) at 10uM": 35.1}, {"smiles": "CN(CCCNC(=O)CSc1cc(=O)n(C)c2cc(Cl)ccc12)Cc1ccccc1", "hERG current change (%, negative = inhibition) at 10uM": -63.5}, {"smiles": "Cc1ccc2cc(CN(CCN(C)C)C(=S)Nc3ccccc3)c(=O)[nH]c2c1C", "hERG current change (%, negative = inhibition) at 10uM": -49.9}, {"smiles": "CC(C)c1ccc(OCC(=O)Nc2ccccc2C(=O)N2CCOCC2)cc1", "hERG current change (%, negative = inhibition) at 10uM": -18.9}, {"smiles": "CC(=O)NCCn1c(SCc2cc(=O)n3cc(Cl)ccc3n2)nc2ccccc2c1=O", "hERG current change (%, negative = inhibition) at 10uM": -50.7}, {"smiles": "COc1ccc(CNC(=O)CN(Cc2ccccc2)S(=O)(=O)c2ccc(Cl)cc2)cc1", "hERG current change (%, negative = inhibition) at 10uM": -61.7}, {"smiles": "COc1ccc(CCN2CCCC(CN(C)Cc3cc(OC)ccc3OC)C2)cc1", "note": "(stereo not shown)", "hERG current change (%, negative = inhibition) at 10uM": -69.1}, {"smiles": "CCOC(=O)c1cn2nc(Oc3cccc(C(F)(F)F)c3)ccc2n1", "hERG current change (%, negative = inhibition) at 10uM": -6.27}, {"smiles": "O=C(CC12CC3CC(CC(C3)C1)C2)Nc1ccc2c(c1)COC2=O", "hERG current change (%, negative = inhibition) at 10uM": -9.44}, {"smiles": "Brc1ccc(-c2cnc3n2CCCC3)cc1", "hERG current change (%, negative = inhibition) at 10uM": -34.2}, {"smiles": "CCn1c(SCC(=O)NCC2CCCO2)nnc1-c1ccccc1OC", "note": "(stereo not shown)", "hERG current change (%, negative = inhibition) at 10uM": 10.9}, {"smiles": "CCN1CCN(c2ccccc2NC(=O)C(C)Oc2ccc(C(C)=O)cc2)CC1", "note": "(stereo not shown)", "hERG current change (%, negative = inhibition) at 10uM": -51.6}, {"smiles": "O=C(O)c1ccc2c(=O)n3cc(C(=O)c4ccccc4O)cc(Cl)c3nc2c1", "hERG current change (%, negative = inhibition) at 10uM": 1.38}, {"smiles": "COc1ccc(CN2C(=O)c3cccnc3C2=O)cc1S(=O)(=O)N1CCCC(C)C1", "note": "(stereo not shown)", "hERG current change (%, negative = inhibition) at 10uM": -0.978}, {"smiles": "Cc1c(C(=O)N2CCN(c3cccc(Cl)c3)CC2)cccc1[N+](=O)[O-]", "hERG current change (%, negative = inhibition) at 10uM": -42.5}, {"smiles": "Oc1ccc(/C=N/Nc2nccnc2Cl)cc1", "hERG current change (%, negative = inhibition) at 10uM": 1.47}, {"smiles": "O=C(O)c1ccc(N/N=C/c2cccc(C(F)(F)F)c2)cc1", "hERG current change (%, negative = inhibition) at 10uM": 27.3}, {"smiles": "COc1ccc(-c2nc(CN3CCC(C(=O)NC4CCN(Cc5ccccc5)CC4)CC3)c(C)o2)cc1OC", "hERG current change (%, negative = inhibition) at 10uM": 1.67}, {"smiles": "COC(=O)c1ccc(CN2C(=O)NC3(CCCCC3)C2=O)cc1", "hERG current change (%, negative = inhibition) at 10uM": 11.2}, {"smiles": "Cc1ccc(C(=O)N2N=C(c3ccccc3O)CC2c2ccccc2)cc1", "note": "(stereo not shown)", "hERG current change (%, negative = inhibition) at 10uM": 14.6}, {"smiles": "O=C(C1CCN(c2ncnc3c2nc2n3CCCCC2)CC1)N1CCCCC1", "hERG current change (%, negative = inhibition) at 10uM": 16}, {"smiles": "CCCCOc1cccc(C(=O)Nc2ccccc2N2CCCC2)c1", "hERG current change (%, negative = inhibition) at 10uM": 5.59}, {"smiles": "COc1ccc(F)c(CN2CCC(CO)(Cc3cccc(C(F)(F)F)c3)CC2)c1", "hERG current change (%, negative = inhibition) at 10uM": -58.4}, {"smiles": "O=C1NCC(O)=C1C=NC12CC3CC(CC(C3)C1)C2", "note": "[4246017]", "hERG current change (%, negative = inhibition) at 10uM": 12.6}, {"smiles": "Cc1ccc(C2(c3ccc(C)cc3)CC2C(=O)Nc2ccc([N+](=O)[O-])cc2O)cc1", "note": "(stereo not shown)", "hERG current change (%, negative = inhibition) at 10uM": -2.42}, {"smiles": "CC1C(=O)C(C)C(c2ccc([N+](=O)[O-])cc2)NC1c1ccc([N+](=O)[O-])cc1", "note": "(stereo not shown)", "hERG current change (%, negative = inhibition) at 10uM": -46}, {"smiles": "Nc1scn[n+]1Cc1cccc2cccnc12.[Br-]", "hERG current change (%, negative = inhibition) at 10uM": -11.1}, {"smiles": "O=C(c1ccc2c(c1)OCO2)N1CCC2(CC1)OCCO2", "hERG current change (%, negative = inhibition) at 10uM": -10.6}, {"smiles": "Cc1ccc(S(=O)(=O)N(C)CCCC(=O)Nc2ccc(F)cc2)cc1", "hERG current change (%, negative = inhibition) at 10uM": -30.1}, {"smiles": "COc1ccc(-n2c(=O)[nH]cc(C(=O)Nc3ccc4c(c3)OCCO4)c2=O)cc1OC", "hERG current change (%, negative = inhibition) at 10uM": 6.18}, {"smiles": "Cc1ccc(-c2nn3c(C)nnc3c3ccccc23)cc1S(=O)(=O)NCc1ccco1", "hERG current change (%, negative = inhibition) at 10uM": -33.3}, {"smiles": "CCSc1nc(O)cc(=O)n1-c1ccc(OC)cc1", "hERG current change (%, negative = inhibition) at 10uM": 3.73}, {"smiles": "COc1ccc(C(CNC(=O)c2cccc(S(=O)(=O)N3CCCC3)c2)N2CCCC2)cc1", "note": "(stereo not shown)", "hERG current change (%, negative = inhibition) at 10uM": -22.9}, {"smiles": "O=C(CNc1cccc(S(=O)(=O)N2CCCC2)c1)Nc1ccc(C(F)(F)F)cc1", "hERG current change (%, negative = inhibition) at 10uM": 15.1}, {"smiles": "CN(C)CCCN(C(=O)c1ccc([N+](=O)[O-])s1)c1nc2cc3c(cc2s1)OCCO3.Cl", "hERG current change (%, negative = inhibition) at 10uM": -71.3}, {"smiles": "CCOC(=O)c1c(CN2CCCCC2)oc2ccc(O)cc12.Cl", "hERG current change (%, negative = inhibition) at 10uM": -54.3}, {"smiles": "Cc1cc(N2CCCC2)nc2c(C)cccc12", "hERG current change (%, negative = inhibition) at 10uM": -21.6}, {"smiles": "Cc1ccc(-c2noc(C3CCCN(C(=O)c4ccc(Cl)cc4)C3)n2)o1", "note": "(stereo not shown)", "hERG current change (%, negative = inhibition) at 10uM": -55.2}, {"smiles": "COc1cccc(CN2CCN(CC(=O)NCCc3ccccc3)CC2)c1", "hERG current change (%, negative = inhibition) at 10uM": -11.8}, {"smiles": "CC(C)(C)NC(=O)COC(=O)c1cc(S(=O)(=O)N2CCCCC2)ccc1N1CCOCC1", "hERG current change (%, negative = inhibition) at 10uM": -6.23}, {"smiles": "Cc1ccc(Nc2nc(N)nc(CSc3ncccn3)n2)cc1", "hERG current change (%, negative = inhibition) at 10uM": -18.7}, {"smiles": "CCCc1nc2ccc(NC(=O)c3cccs3)cc2c(=O)n1Cc1ccccc1Cl", "hERG current change (%, negative = inhibition) at 10uM": 1.8}, {"smiles": "CN(c1ccccc1)S(=O)(=O)c1ccc(Cl)c(C(=O)NCc2ccccc2CN2CCCC2)c1", "hERG current change (%, negative = inhibition) at 10uM": -65.9}, {"smiles": "COc1ccc(/C=N/NC(=O)c2ccccc2)cc1CN1CCN(c2ccc(F)cc2)CC1", "hERG current change (%, negative = inhibition) at 10uM": -74.5}, {"smiles": "O=C1C2C(c3ccccc3)CC=CC2[C@H](c2ccc(C(F)(F)F)cc2)N1Cc1ccccc1", "note": "(stereo partly shown)", "hERG current change (%, negative = inhibition) at 10uM": -2.51}, {"smiles": "CCOC(=O)c1cnc2ccc(C(=O)OC)cc2c1NCCN1CCOCC1", "hERG current change (%, negative = inhibition) at 10uM": -30.2}, {"smiles": "COc1ccc(C(=O)CC(=O)C(=O)Nc2cc(OC)c(OC)c(OC)c2)cc1", "hERG current change (%, negative = inhibition) at 10uM": 8.58}, {"smiles": "NC(CSCc1ccccc1Cl)C(=O)O", "note": "(stereo not shown)", "hERG current change (%, negative = inhibition) at 10uM": 0.173}, {"smiles": "CCOC(=O)N1CCc2c(sc(NC(=O)c3ccc(S(=O)(=O)N4CCCC4)cc3)c2C#N)C1", "hERG current change (%, negative = inhibition) at 10uM": 19.3}]}]}
